Data as given in PubChem BioAssay AID485313 (National Center for Advancing Translational Sciences (NCATS), 2010).
Hit rate of the full screen: of about 320,000 compounds, about 7,600 (2.4%) were called active. Roughly 3% stayed inconclusive and do not appear here. Calls come from the whole dose curve; as a rule, active = well fitted activation curve with a large enough effect; inconclusive = small, poorly fitted or top-dose-only effect; inactive = no such curve, though single readings can be large or run the other way. Shown is part of a subset that was picked to be rich in actives. A call without a number means that no potency is given here.

Experiment: qHTS Assay for NPC1 Promoter Activators; note: nearly all actives have a fitted effect of over 60% in size;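 for activation: reporter is driven by a mutant NPC1 promoter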
Conditions: Huh7 NPC1 promoter luciferase reporter, 24 h; series mostly up to 9.22 µM
Outline: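 Quantitative HTS used a cell-based reporter: Huh7 cells stably bearing the NPC1 promoter upstream of luciferase were treated with compounds for 24 h, and promoter activation was read as luminescence.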
Potency is the fitted concentration of half-maximal effect.

Structure (SMILES)	Potency
COc1ccc(NS(=O)(=O)c2ccc3oc(SCC(N)=O)nc3c2)cc1	inactive
COc1ccccc1C(=O)Nc1ccc(OCC(=O)N2CCCCC2)cc1	inactive
Nc1ccc2nn(-c3ccc(Cl)cc3)nc2c1	447 nM (active)
O=C(Nc1ccc(NC(=O)c2ccccc2F)cc1)c1ccccc1F	inactive
CCOc1ccc(C(=O)NCC(=O)N2CCN(c3ccc(C(F)(F)F)cn3)CC2)cc1	inactive
Cc1cccc(S(=O)(=O)CC(=O)Nc2nc(-c3ccccc3)cs2)c1	inactive
CCCCc1ccc(NC(=O)CN2C(=O)NC(Cc3ccccc3)C2=O)cc1 (configuration not stated)	inactive
COc1ccc2oc(=O)c(C(=O)N3CCCc4ccccc43)cc2c1	inactive
CCOC(=O)c1sc(N)c(C#N)c1COC(=O)C1=COCCO1	inactive
O=C(NCCSc1ccccc1)c1ccco1	3160 nM (active)
COc1cc(Cl)ccc1OCc1cc(C(=O)N2CC[C@@H]3CCCC[C@H]3C2)no1	inactive
NC(=O)c1ccsc1NC(=O)COC(=O)COc1ccc(C=O)cc1	inactive
O=[N+]([O-])c1cccc(/C=N/Nc2ncc(Br)cn2)c1	2820 nM (active)
C/C(=N\NC(=S)Nc1ccc(C)cc1)c1cc2ccccc2o1	inactive
Cc1ccc(OCc2nc3ccccc3n2C)cc1	3550 nM (active)
CC(=O)c1ccc(OCCCC(=O)Nc2ccc(C)c(S(=O)(=O)N3CCOCC3)c2)cc1	inactive
C/C(=N\NC(=O)OC(C)(C)C)c1ccc[nH]1	2820 nM (active)
Cc1ccc(F)cc1NC(=O)CSCc1c(C)noc1C	inactive
Nc1nonc1-c1noc(-c2ccc(Br)o2)n1	inactive
CC1CCCC(C)N1C(=O)CSc1nnnn1C1CCCC1 (configuration not stated)	inactive
C/C(N)=C(/C#N)C(=O)COC(=O)CNS(=O)(=O)c1ccc(C)cc1	inactive
CN(CCOc1ccccc1)C(=O)c1cc(-c2ccco2)nc2ccccc12	inactive

Structure (SMILES)	Potency
CNS(=O)(=O)c1cccc(C(=O)OCC(=O)N2c3ccccc3NC(=O)C2(C)C)c1	inactive
COc1ccc(CCNC(=O)COc2ccc3c(c2)OCO3)cc1	inactive
O=c1ccc(S(=O)(=O)N2CCCC2)cn1Cc1nc(-c2ccccc2)no1	inactive
COc1cccc(NC(=O)CN(C)C(=O)/C=C/c2cn(-c3ccccc3)nc2-c2cccs2)c1	inactive
CSc1ccc(C#N)cc1NC(=O)c1cccc(Cl)c1	inactive
Cc1ccc(OCC(=O)N2CCN(S(=O)(=O)c3ccc(Cl)s3)CC2)cc1C	inactive
CCCc1nnc(NC(=O)c2cc(OC)cc(OC)c2)s1	inactive
O=C(Nc1cccnc1Cl)c1cc(-c2cccc(Cl)c2)on1	inactive
COC(=O)c1ccc(NCC(=O)N2CCCCCC2)cc1	inactive
CC(C)Cc1cc(C(=O)NCCc2ccccc2)no1	2820 nM (active)
O=C(CN1C(=O)NC2(CCOc3ccccc32)C1=O)NCc1ccc(F)cc1 (configuration not stated)	inactive
Cc1cc(C)nc(Nc2ncn[nH]2)n1	inactive
COc1ccc(-c2cc3ncccc3cn2)cc1	2240 nM (active)
CC(C)Oc1ccc(C(=O)NCC(=O)Nc2ccc3c(c2)CCC3)cc1	inactive
Cc1cccc(C)c1NC(=O)CSc1nc2c([nH]1)c(=O)n(C)c(=O)n2C	inactive
Cc1ncc(CC(=O)n2cc(C(=O)c3cc(Cl)ccc3O)cn2)s1	inactive
N#CC(=C1SC=CS1)c1nc(-c2ccccc2)cs1	inactive
COc1ccccc1OCCNC(=O)C(CCSC)NC(=O)COc1ccccc1 (configuration not stated)	inactive
COc1cc(OC)cc(C(=O)NNC(=O)CCOc2ccccc2OC)c1	inactive
COc1ccc([C@H]2CC(=O)C=C(c3ccc(CO)cc3)C2)cc1	inactive
Cc1ccc(Nc2nc(N)nc(CSc3nnc(C)s3)n2)cc1	2510 nM (active)
Cc1cc(N=Nc2ccc3ccccc3c2)ccc1O	2240 nM (active)

Structure (SMILES)	Potency
O=C(Nc1ccc(C(=O)N2CCCCC2)cc1)c1cccc([N+](=O)[O-])c1	inactive
COc1ccc(N2C(=O)/C(=C\c3ccco3)N=C2SCC(N)=O)cc1Cl	inactive
Cc1cc(C(=O)OCC(=O)Nc2nnc(C(C)C)s2)c2ccccc2n1	inactive
CC1(C)C(c2cccs2)=[N+]([O-])C2(CCCCC2=O)N1O (configuration not stated)	inactive
COc1ccc(C(=O)O/N=C(\N)c2ccccn2)cc1[N+](=O)[O-]	2510 nM (active)
O=C(CN(c1cc(C(F)(F)F)ccc1Cl)S(=O)(=O)c1ccccc1)NCc1cccnc1	inactive
O=C(CSc1nnnn1C1CCCC1)N1CCCCC1	3550 nM (active)
CCc1ccc(NC2Nc3cc(C)nn3S2)cc1 (configuration not stated)	2820 nM (active)
O=C(Nc1cccc(S(=O)(=O)N2CCCCC2)c1)c1ccc2c(c1)OCO2	inactive
Cc1cc(C)c(S(=O)(=O)N2CCC(C(=O)OCc3c(C)noc3C)CC2)c(C)c1	inactive
Cc1ccc(S(=O)(=O)N(C)C)cc1NC(=O)C(C)OC(=O)c1ccc2ccccc2n1 (configuration not stated)	inactive
CCOc1ccc(/C=N/Nc2nncc(-c3ccccc3)n2)cc1OC	inactive
Cc1ccc(F)cc1S(=O)(=O)Nc1cccc(C(=O)N2CCCC(C(N)=O)C2)c1 (configuration not stated)	inactive
CCOc1ncccc1C(=O)OCC(=O)Nc1cccc(S(=O)(=O)N2CCCCCC2)c1	inactive
COc1ccc(C2(C)ON(c3ccccc3C(F)(F)F)C2=O)cc1 (configuration not stated)	inactive
Cc1ccc2cc(/C=N/NC(=O)[C@@H]3CCCN3)c(Cl)nc2c1	inactive
CC(C)c1nc2cc(C(=O)NC(C)c3cnn(C)c3)ccc2o1 (configuration not stated)	inactive
COc1c(Cl)cc(C(=O)Nc2ccc(Cl)cn2)cc1Cl	inactive
O=C(/C=C(O)/C=C/c1ccc(O)cc1)/C=C/c1ccc(O)cc1	inactive
Cc1ccc(C(CC(=O)O)NC(=O)c2ccc(S(=O)(=O)N3CCCC3)cc2)cc1 (configuration not stated)	inactive
CCN1CCN(C(=O)CSc2ccc(C)cc2)CC1	inactive
Cc1cc(C(=O)NNC(=S)Nc2ccccc2C)cs1	3160 nM (active)

Structure (SMILES)	Potency
O=C(NCCc1cccc(F)c1)C1CCCN(c2nc3ccccc3s2)C1 (configuration not stated)	inactive
COC(=O)c1ccc(N2CCOCC2)c(NC(=O)c2ccc3c(c2)OCCO3)c1	inactive
CC1(C)CC(=O)C=C(c2ccc(Cl)c(C(F)(F)F)c2)C1	inactive
CC(C)COC(=O)c1ccc(NC(=O)C2C3C=CC(C3)C2C(=O)O)cc1 (configuration not stated)	2240 nM (active)
COc1ccc(/C(O)=C2/C(=O)C(=O)N(c3nc(C)c(C)s3)C2c2ccco2)cc1 (configuration not stated)	inactive
CN1CCN(S(=O)(=O)c2cccc(C(=O)Nc3sccc3C#N)c2)CC1	inactive
Nc1c(C(=O)OCC(=O)Nc2ccc(OC(F)F)cc2)[nH]c(=O)[nH]c1=O	inactive
COc1ccc(S(=O)(=O)N2CCN(CC(=O)N3c4ccccc4CC3C)CC2)cc1OC (configuration not stated)	inactive
CCOC(=O)c1sc(NC(=O)COc2ncnc3ccccc23)c(C(=O)OCC)c1C	inactive
Cc1cc(NC(=O)COc2ccc([N+](=O)[O-])cc2)no1	inactive
COc1cc(C(C)=O)ccc1OC(C)C(=O)Nc1ccc(S(=O)(=O)N2CCCC2)cc1 (configuration not stated)	inactive
CCC1(CC)NC(=O)N(CC(=O)OCC(=O)c2cc(C)c(C)cc2C)C1=O	inactive
COc1ccc(-c2nnc(SCC(=O)c3cccs3)o2)c(OC)c1	2240 nM (active)
Cc1noc(C)c1C(=O)NCC1COc2ccccc2O1 (configuration not stated)	inactive
O=C(CSCc1ccccc1)N1CCc2ccccc21	2240 nM (active)
CN(C)S(=O)(=O)c1ccc2oc(SCC(=O)Nc3ccccc3F)nc2c1	3160 nM (active)
COc1ccccc1C(CNC(=O)c1ccc(C)c(S(=O)(=O)N2CCCCC2)c1)N(C)C (configuration not stated)	inactive
COc1ccc(-c2nn(-c3ccccc3)cc2/C=C\C(=O)Nc2ccc(C(=O)O)cc2)cc1	inactive
CC(=O)Nc1ccc(NC(=O)CCN2C(=O)C3CC=CCC3C2=O)cc1 (configuration not stated)	inactive
CCC(=O)Nc1ccc2nn(-c3ccc(F)cc3)nc2c1	355 nM (active)
COc1ccc(-c2[nH]nc(-c3ccccc3)c2-c2nc3ccccc3[nH]2)cc1	inactive
CC(C(=O)N1CCc2ccccc21)N(C)CC(=O)Nc1ccc(F)cc1 (configuration not stated)	inactive

Structure (SMILES)	Potency
Cc1ccnc(NC(=O)c2ccco2)n1	inactive
CN(Cc1ccccc1)S(=O)(=O)c1nnc(NC(=O)c2ccccc2F)s1	inactive
CC1CCCCC12NC(=O)N(CC(=O)OCC(=O)NCc1ccc(F)cc1)C2=O (configuration not stated)	inactive
CN1CCN(c2ccc(NC(=O)c3cc(Cl)c4c(c3)OCCO4)cc2)CC1	inactive
O=C(COC(=O)c1ccc2c(c1)OCCO2)NCc1ccccc1	inactive
O=C(CNC(=O)c1ccc2ccccc2c1)Nc1ncccc1O	inactive
CCc1ccc(CN(C)C(C)C(=O)Nc2ccc(S(=O)(=O)N3CCCC3)cc2)cc1 (configuration not stated)	inactive
Cc1ccc(NC(=O)c2cccs2)cc1S(=O)(=O)N(C)C	inactive
CCCn1c(NC(=O)C23CC4CC(CC(O)(C4)C2)C3)nc2ccccc21	inactive
O=[N+]([O-])c1ccc2oc(-c3cccc(O)c3)nc2c1	inactive
CCOC(=O)c1cc(C(C)C)sc1NC(=O)COC(=O)c1nccnc1N	inactive
O=C(CSCc1ccc(Cl)cc1)N1CCCCC1	6310 nM (active)
COCCCNC(=O)COc1cc(C)c(Cl)c(C)c1	inactive
C/C(=N\O)C1(C)N(O)C(C)(C)C(c2ccc(Br)cc2)=[N+]1[O-] (configuration not stated)	inactive
COc1cc(C(=O)NCC(c2ccco2)N2CCCC2)ccc1OCc1ccccc1 (configuration not stated)	inactive
CC(C)CNC(=O)C(=O)Nc1ccc(N(C)C)cc1	3980 nM (active)
O=S(=O)(c1ccc(SCc2ccc(Br)cc2)nc1)N1CCOCC1	inactive
COc1cc(SC)ccc1C(=O)N(Cc1ccccc1)c1ccccc1	inactive
COc1cc2c(cc1OC)/C(=C/C(=O)c1ccc(NC(C)=O)cc1)NCC2	inactive
